An excerpt weighted towards active compounds, which were near 2.4% of everything screened.
C diff growth – C. difficile growth inhibition. growth activity, negative = inhibition, % at 16 µg/mL (by protocol). Clostridium difficile clinical isolate growth, OD600, 24 h; hits give low values. 0.25% of 86,000 active;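 active means mean growth activity at or below -80% and every replicate also at or below -80%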
Pf Dd2 growth – inhibitors of Plasmodium falciparum Dd2 growth | P. falciparum Dd2 growth, SYBR Green, 72 h; hits give low values | activity change, % at 10 µM | 2.3% of 94,000 active | AID 1159554; in the data active means activity change below about -80%
Large screens that a line does not name were inactive; ! = not active in a repeat.

C[C@H](CO)N1C[C@H](C)[C@H](CN(C)Cc2ccc(C(=O)Nc3ccccc3N)cc2)Oc2c(NC(=O)Nc3ccc(F)cc3)cccc2C1=O	none
C[C@@H]1CCCCO[C@H](CN(C)C(=O)Nc2ccc(C(F)(F)F)cc2)[C@@H](C)CN([C@@H](C)CO)C(=O)c2cc(NS(=O)(=O)c3ccc(Cl)cc3)ccc2O1	Pf Dd2 growth -83.5
C[C@@H]1CN([C@H](C)CO)C(=O)c2ccccc2-c2ccccc2CO[C@@H]1CN(C)S(=O)(=O)c1ccc(C(F)(F)F)cc1	none
C[C@H](CO)N1C[C@H](C)[C@H](CN(C)CC2CCCCC2)OCCCC[C@H](C)Oc2ccc(NC(=O)Nc3ccc(C(F)(F)F)cc3)cc2C1=O	C diff growth -82
O=C(C[C@@H]1CC[C@H](NC(=O)CCN2CCCCC2)[C@H](CO)O1)Nc1ccc(-c2ccccc2)cc1	none (no result: C diff growth)
CNC[C@@H]1OCCCC[C@H](C)Oc2ccc(NS(=O)(=O)c3ccc(OC)cc3)cc2C(=O)N([C@H](C)CO)C[C@H]1C	none
CN(C)C(=O)C[C@@H]1C=C[C@@H](NC(=O)C2CC2)[C@@H](CO)O1	none (no result: Pf Dd2 growth)
O=C(C[C@@H]1C=C[C@H](NC(=O)C2CCC2)[C@H](CO)O1)NC1CCC1	none
C[C@H]1CN([C@@H](C)CO)S(=O)(=O)c2ccc(C#Cc3ccncc3)cc2O[C@@H]1CN(C)S(=O)(=O)c1ccccc1	Pf Dd2 growth -93
COc1cccc(CN2CC3(CCN(CC4CCOCC4)CC3)c3c([nH]c4cc(OC)ccc34)[C@@H]2CO)c1	none
C[C@@H]1CN([C@H](C)CO)C(=O)c2cc(NC(=O)Nc3ccc(C(F)(F)F)cc3)ccc2O[C@@H](C)CCCCO[C@@H]1CN(C)CC1CCCCC1	none
Cc1ccc(-c2ccc3c(c2)O[C@@H](CN(C)C(=O)C2CC2)[C@H](C)CN([C@H](C)CO)S3(=O)=O)cc1	none (no result: C diff growth)
C[C@H](CO)N1C[C@H](C)[C@@H](CN(C)Cc2ccc(C(=O)O)cc2)Oc2c(NC(=O)c3nc4ccccc4s3)cccc2C1=O	none
Cc1ccc(S(=O)(=O)N(C)C[C@H]2OCc3ccccc3-c3c(n(C)c4ccccc34)C(=O)N([C@H](C)CO)C[C@@H]2C)cc1	Pf Dd2 growth -88 (no result: C diff growth)
C[C@@H]1CN([C@@H](C)CO)C(=O)c2cc(NC(=O)Nc3ccccc3)ccc2O[C@@H]1CN(C)C(=O)Nc1cccc2ccccc12	Pf Dd2 growth -91
CCC(=O)N(C)C[C@H]1Oc2ncc(C#CC(C)(C)O)cc2C(=O)N([C@H](C)CO)C[C@H]1C	none
C[C@@H]1CN([C@@H](C)CO)C(=O)c2cc(-c3cccc(F)c3)cnc2O[C@H]1CN(C)C(=O)C1CC1	none (no result: C diff growth)
C[C@H]1CN([C@@H](C)CO)C(=O)c2ccccc2-c2ccccc2CO[C@H]1CN(C)S(=O)(=O)c1ccc(C(F)(F)F)cc1	Pf Dd2 growth -81.1
C[C@H]1CCCCO[C@@H](CN(C)S(=O)(=O)c2ccccc2)[C@@H](C)CN([C@@H](C)CO)C(=O)c2cc(NC(=O)Nc3ccccc3)ccc2O1	none (no result: C diff growth)
C[C@@H]1CN([C@@H](C)CO)C(=O)Cc2cc(NC(=O)NC3CCCCC3)ccc2O[C@H]1CN(C)Cc1ccc(C(F)(F)F)cc1	none
CNC[C@H]1Oc2cc(C#CC3(O)CCCC3)ccc2S(=O)(=O)N([C@@H](C)CO)C[C@H]1C	none
C[C@H](CO)N1C[C@H](C)[C@@H](CN(C)C(=O)Nc2ccc(F)cc2)Oc2ccc(NC(=O)C3CC3)cc2CC1=O	none
Cc1ccc(S(=O)(=O)N(C)C[C@@H]2Oc3cc(C#Cc4ccncc4)ccc3S(=O)(=O)N([C@H](C)CO)C[C@@H]2C)cc1	none
C[C@H]1CN([C@@H](C)CO)C(=O)c2cccc(NC(=O)NC3CCCCC3)c2O[C@H]1CN(C)Cc1ccc(C(=O)Nc2ccccc2N)cc1	none (no result: C diff growth)
C/C=C/c1ccc(C2[C@@H]3CN(C(=O)Nc4ccc(C(F)(F)F)cc4)C[C@H]2N3)cc1 (some centres not stated)	Pf Dd2 growth -82!
C[C@@H]1CN([C@@H](C)CO)C(=O)c2cc(C#CCc3ccccc3)cnc2O[C@@H]1CN(C)C(=O)C1CCC1	none
COCC#Cc1ccc(CC[C@H]2O[C@H]3CC[C@@H](CO)O[C@H]3C[C@@H]2n2cc(C3CC3)nn2)cc1	Pf Dd2 growth -89.4
C[C@@H]1CCCCO[C@@H](CN(C)S(=O)(=O)c2ccc(F)cc2)[C@H](C)CN([C@H](C)CO)C(=O)c2cc(NC(=O)Nc3ccc(F)cc3)ccc2O1	Pf Dd2 growth -81.6
C[C@@H]1CN([C@H](C)CO)C(=O)c2cccc(NS(=O)(=O)c3cn(C)cn3)c2O[C@@H]1CN(C)C(=O)Nc1ccc(C(F)(F)F)cc1	none
C[C@H]1CN([C@@H](C)CO)S(=O)(=O)c2ccc(C#Cc3ccncc3)cc2O[C@H]1CN(C)C(=O)C1CCC1	none
C[C@@H]1CN([C@H](C)CO)S(=O)(=O)c2ccc(C#Cc3ccncc3)cc2O[C@H]1CN(C)S(=O)(=O)c1ccc(F)cc1	Pf Dd2 growth -86
C[C@@H]1CN([C@H](C)CO)C(=O)c2cccc(NC(=O)c3nc4ccccc4s3)c2O[C@H]1CN(C)Cc1ccc(C(=O)O)cc1	none
C[C@@H]1CCCCO[C@@H](CN(C)S(=O)(=O)c2cn(C)cn2)[C@@H](C)CN([C@@H](C)CO)C(=O)c2cc(NS(C)(=O)=O)ccc2O1	none
C[C@@H]1CN([C@H](C)CO)C(=O)c2cc(NC(=O)Nc3ccc(C(F)(F)F)cc3)ccc2O[C@@H](C)CCCCO[C@H]1CN(C)S(=O)(=O)c1ccc(F)cc1	none (no result: C diff growth)
O=C(Nc1cc(F)ccc1F)N[C@@H]1C=C[C@@H](CC(=O)N2CCc3ccccc3C2)O[C@H]1CO	none (no result: C diff growth)
C[C@@H]1CN([C@@H](C)CO)C(=O)Cc2cc(NC(=O)Nc3cccc4ccccc34)ccc2O[C@@H]1CN(C)CC1CC1	Pf Dd2 growth -85
CC(C)NC(=O)Nc1cccc2c1O[C@H](CN(C)C(=O)Nc1ccc(C(F)(F)F)cc1)[C@H](C)CN([C@@H](C)CO)C2=O	Pf Dd2 growth -85
CO[C@@H]1CN(C)C(=O)c2ccc(NS(=O)(=O)c3ccccc3F)cc2OC[C@@H](C)N(S(C)(=O)=O)C[C@H]1C	none (no result: C diff growth)
C[C@H]1CN([C@@H](C)CO)C(=O)c2c(c3ccccc3n2C)-c2ccccc2CO[C@H]1CN(C)S(=O)(=O)c1ccc([N+](=O)[O-])cc1	Pf Dd2 growth -89
C/C=C/c1ccc(C2[C@@H]3CN(C(=O)Nc4ccccc4F)C[C@H]2N3)cc1 (some centres not stated)	none
COc1ccc2c3c([nH]c2c1)[C@H](CO)N(CC1CC1)CC31CCN(Cc2ccccc2F)CC1	Pf Dd2 growth -85
C[C@@H]1CCCCO[C@H](CN(C)Cc2ccc(C(F)(F)F)cc2)[C@H](C)CN([C@H](C)CO)C(=O)c2cc(NC(=O)Nc3cccc4ccccc34)ccc2O1	none
COCC#Cc1cnc2c(c1)C(=O)N([C@@H](C)CO)C[C@H](C)[C@@H](CN(C)C(=O)C1CC1)O2	none (no result: C diff growth)
C[C@@H]1CN([C@@H](C)CO)C(=O)c2cc(C3=CCCCC3)cnc2O[C@H]1CN(C)C(=O)c1ccccc1	none
Cc1ccc(S(=O)(=O)Nc2ccc3c(c2)CC(=O)N([C@@H](C)CO)C[C@@H](C)[C@H](CN(C)Cc2ccc(C(=O)Nc4ccccc4N)cc2)O3)cc1	none
C[C@H]1CCCCO[C@H](CN(C)S(=O)(=O)c2ccc(F)cc2)[C@@H](C)CN([C@@H](C)CO)C(=O)c2cc(NC(=O)C3CCCCC3)ccc2O1	none
C[C@@H]1CN([C@@H](C)CO)C(=O)c2cc(NC(=O)Nc3ccc(C(F)(F)F)cc3)ccc2O[C@H]1CN(C)C(=O)Nc1cccc2ccccc12	Pf Dd2 growth -87

Bioassay records as filed in PubChem BioAssay.
